Screens (PubChem)
Shown are actives, neighbours in structure and some others; about 6% of the full set was active somewhere.
ERK AVP block = vasopressin-driven ERK pathway inhibition; HEK293-V1b, vasopressin-stimulated pERK AlphaScreen; Potency, µM (series often up to 57.5 µM), for the others: top-dose activity, negative = inhibition, actives largely listed as inhibitors; actives 0.99% (n = 72,000); AID 995; also: nearly all actives have a fitted effect of over 55% in size
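Overnight-seeded V1b-HEK293 cells in 1% FBS got compound, then vasopressin (25 nM final, 5 min, 37C), then lysis buffer. AlphaScreen detection of phospho-ERK; activity normalized to basal and full-stimulation controls.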
Pol III holo inh = inhibitors of bacterial DNA polymerase III holoenzyme; reconstituted DNA polymerase III holoenzyme replication, biochemical; Potency, µM (top dose mostly 57.1 µM), for the others: at the highest dose activity change, negative = inhibition; actives 0.25% (n = 71,000)
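Reconstituted *E. coli* holoenzyme (0.35 nM Pol III, 1 nM beta, 154 nM SSB, 2 nM primase) was preincubated with compound for 15 min at RT. Synthesis on 1.4 nM ssM13Gori ran 35 min, then was stopped with PicoGreen/EDTA and read as dsDNA fluorescence.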
15-hLO inh = inhibitors of human 15-lipoxygenase (ALOX15); P16050; purified 15hLO-1, xylenol orange hydroperoxide absorbance; Potency, µM (series often up to 57.1 µM), inactives show at the highest dose activity change, negative = inhibition, usual class: inhibitors; actives 1.4% (n = 74,000); also: nearly all actives have a fitted effect of over 55% in size
Target sequence (P16050 whole entry, looked up): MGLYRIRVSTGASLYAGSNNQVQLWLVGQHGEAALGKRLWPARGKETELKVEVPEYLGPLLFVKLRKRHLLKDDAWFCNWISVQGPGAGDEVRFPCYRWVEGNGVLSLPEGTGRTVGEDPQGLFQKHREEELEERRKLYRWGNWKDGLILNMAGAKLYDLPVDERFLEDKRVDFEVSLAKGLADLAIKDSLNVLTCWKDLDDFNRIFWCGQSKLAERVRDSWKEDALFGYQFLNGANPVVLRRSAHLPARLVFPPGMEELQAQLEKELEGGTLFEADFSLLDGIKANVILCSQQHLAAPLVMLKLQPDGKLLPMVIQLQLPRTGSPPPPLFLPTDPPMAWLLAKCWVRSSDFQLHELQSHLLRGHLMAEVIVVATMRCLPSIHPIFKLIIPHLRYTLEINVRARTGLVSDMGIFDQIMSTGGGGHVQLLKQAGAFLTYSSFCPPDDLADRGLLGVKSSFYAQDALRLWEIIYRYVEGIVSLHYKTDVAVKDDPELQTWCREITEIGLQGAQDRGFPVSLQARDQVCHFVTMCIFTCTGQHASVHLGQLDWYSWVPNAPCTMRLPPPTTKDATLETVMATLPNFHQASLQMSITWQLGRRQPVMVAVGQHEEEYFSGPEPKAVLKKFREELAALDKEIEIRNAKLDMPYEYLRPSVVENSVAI
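Compounds were preincubated 15 min at room temperature with 40 nM purified human enzyme (25 mM Hepes pH 7.5, 0.01% Triton X-100); 50 uM arachidonic acid reacted 6 min. Fe-xylenol orange detection, 30 min, absorbance ratio 573/405 nm.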
Luciferase inh = firefly luciferase inhibition | P08659 | purified firefly luciferase, luminescence, 8 min | Potency, µM (highest dose often 57.1 µM), for inactives: at the highest dose activity change, negative = inhibition, actives largely listed as inhibitors | actives 2.2% (n = 72,000) | AID 411; also: nearly all actives have a fitted effect of over 40% in size
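Luminescence read-out after 8 min at room temperature; enzyme reaction used luciferin plus 10 uM ATP (linear range) in imidazole buffer pH 7.2 with KCl, MgCl2, Tween 20 and BSA. Each sample was run as a titration.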
Tau filament bind = binds recombinant human tau filaments; recombinant tau filaments, thioflavin S fluorescence, 15 h; filaments grown with octadecylsulfate alongside compound; AID 596; Potency, µM (top dose mostly 57.1 µM), without a hit: at the top dose activity change, negative = inhibition; P10636; actives 2% (n = 71,000);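 also: actives lower thioflavin S fluorescence by blocking filaments or displacing dye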
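His-tagged recombinant human tau (exons 2, 3, 10; 1 uM final) fibrillized with 30 uM sodium octadecylsulfate, 15 h at 37 C, in pH 7.4 HEPES buffer with 10 uM thioflavine S and 5 mM DTT. Reduced ThS fluorescence (450/510 nm) marks activity.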
Bst PK mod = pyruvate kinase (B. stearothermophilus) modulation; purified pyruvate kinase, luminescence ATP production; ribose 5-phosphate activator present at AC10; Potency, µM; actives 1.2% (n = 51,000); AID 361; in the data active = potency below about 11 µM; inconclusive = mostly about 12 µM to 25 µM;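 the screen sought inhibitors and activators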;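 also: scaled between full activation by ribose 5 phosphate and full inhibition by luteolin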
* marks the source's active call; other numbers are inactive results; i = inactive; ? = inconclusive; / = no result shown; ! = repeats disagree; [ ] = dose if it differs, or a comment. Unless noted, calls follow the shape of the dose curve; as a rule, active = well fitted curve in the direction sought with a large enough effect; inconclusive = small, poorly fitted or top-dose-only effect, or another doubt; inactive = no such curve, though single readings can be large; an effect the other way counts as inactive or inconclusive. Unless noted, % is scaled to controls: 0 for no effect and ±100 for the full control effect; potency is read from the fitted curve at half-maximal effect.

SMILES	ERK AVP block	Pol III holo inh	15-hLO inh	Luciferase inh	Tau filament bind	Bst PK mod
O=C(/C=C/c1ccc(O)c(O)c1)O[C@@H]1C[C@@](O)(C(=O)O)C[C@H](O)[C@@H]1O	-19%	/	-3%[25.6 µM]	/	/	/
COc1cc2ncnc(Nc3cccc(Br)c3)c2cc1OC	-12%	3%	1%[25.6 µM]	-1%	?	/
O=C(CNC(=O)c1ccco1)OCC(=O)c1ccc2c(c1)CCCC2	-13%	-5%	-13%	2µM*	-11%	>57
CCc1nnc(NC(=O)CSc2nc3c(cc2C#N)CCC3)s1	-5%	0%	9%	3.2µM*	10%	/
CC(C)C[C@@H](CC(=O)N[C@H](CC(=O)N[C@@H]1CCCC[C@H]1C(=O)N[C@H](CC(=O)N[C@@H](CCC(=O)O)CC(=O)O)CC(C)C)C(C)C)NC(=O)[C@@H]1CNCC[C@H]1N	/	1%	/	/	-1%	/
CC(=O)c1c(C)[nH]c(C(=O)OCc2nnc(-c3ccccc3)o2)c1C	25µM*	8%	14%	-15%	353%	>57
Cc1cccc(CNc2ncncc2-c2ccccc2CN(C)C)c1	-1%	2%	25%	2%[2.29 µM]	-10%	/
Cc1ccc(C(=O)Nc2nc3c(s2)CCCC3)o1	0%	-4%	-17%	0%	8%	>57
O=C(Cn1nnc(-c2ccccc2-n2cnnn2)n1)NCc1ccccc1	-5%	-6%	2%	0%	0%	>57
Cc1cc2oc3c(c(=O)c2cc1C)C(c1ccc(F)cc1)N(CCCN1CCOCC1)C3=O (configuration not stated)	/	-6%	-15%	1%	20µM*	/
O=C(CN1CCCC1)N1c2ccccc2Sc2ccccc21	-8%	-1%	?	0%	20µM*	>57
Cc1cc(C)nc(NC(=O)c2cc3ccccc3o2)n1	/	/	0%	/	/	/
O=C(NCCC1=CCCCC1)C1CCCN(S(=O)(=O)c2cccc3cccnc23)C1 (configuration not stated)	4%	3%	20µM*	1%	1%	/
c1ccc2[nH]c(CN3CCN(c4ncnc5c4oc4ccccc45)CC3)nc2c1	13µM*	-11%	-11%	-2%	25%	/
O=C1c2oc3ccccc3c(=O)c2C(c2cccnc2)N1Cc1ccco1 (configuration not stated)	-28%	-8%	-11%	3.2µM*	78%	>57
OC(CN1CCN(c2ccccn2)CC1)Cn1c2ccccc2c2ccccc21 (configuration not stated)	?	4%	-10%	-1%	36%	>57
Cc1csc(NC(=O)c2sc3nc(-c4cccs4)ccc3c2N)n1	-1%	33%	?	20µM*	228%	7.4*
O=C(Nc1nc(-c2ccncc2)cs1)c1ccco1	-25%	-6%	-12%	-21%	13µM*	i
O=C(Nc1cc(NC(=O)c2ccccc2)c(C(=O)O)cc1C(=O)O)c1ccccc1	12%	/	-4%	/	/	/
CCOC(=O)N1CCN(C(=O)c2ccc(CS(=O)(=O)c3ccccc3OC)o2)CC1	0%	6%	0%	-2%	6%	>57
CN(C)C(=O)c1ccc(-c2ccc3ncnc(NC4CCNCC4)c3c2)cc1	10%	1%	2%	0%[2.29 µM]	7%	/
COc1ccc(-c2cc3nc4n(c(=O)c3s2)CCOC4)cc1	/	/	/	2µM*	/	6.7*
O=C1CC(c2cccs2)Sc2nc3ccccc3n21 (configuration not stated)	-16%	-2%	-5%	16µM*	3%	i
COc1cccc(Cn2c(=O)c(CCc3ccccc3)nc3cncnc32)c1	-4%	1%	10%	0%[11.4 µM]	-30%	/
CCN1C(=O)c2cccc3c(NS(=O)(=O)c4ccc(NC(C)=O)cc4)ccc1c23	0%	3%	-13%	-2%	-27%	>57
SMILES	ERK AVP block	Pol III holo inh	15-hLO inh	Luciferase inh	Tau filament bind	Bst PK mod
Cc1cc(N)ccc1-n1c(C)ccc1C	1%	-5%	?	2%	25µM*	>57
c1ccc(CNc2nc3ccccc3[nH]2)cc1	-10%	-4%	12%	13µM*	-12%	?
CCCn1c(-c2ccc(F)cc2)nc2c(NCCN3CCCCC3)nc(C)nc21	-27%	-11%	5%	/	12%	/
O=c1c(-c2ccccc2)nc2cnc(Oc3ccccc3)nc2n1C1CC1	35%	-6%	-1%	0%[11.4 µM]	-22%	/
O=C1OC2(c3cc(Br)c(O)c(Br)c3Oc3c2cc(Br)c(O)c3Br)c2c(Cl)c(Cl)c(Cl)c(Cl)c21	?	78%	-25%	/	0.13µM*	/
COc1ccc(NC(=O)Cc2cccs2)c(OC)c1	-3%	-5%[11.4 µM]	-30%[11.4 µM]	1%	3.2µM*	/
CCc1ccc(OC(=O)c2ccn(CC)n2)cc1	20%	0%	0%	13µM*	1%	?
CN1CCN(c2ncc3nc(-c4ccccc4)c(=O)n(C)c3n2)CC1	0%	-4%	-2%	-1%[11.4 µM]	-12%	/
Cc1ccc(-n2c(SCn3nnc4ccccc4c3=O)nnc2-c2cccnc2)c(C)c1	20%	-2%	-14%	-2%	16µM*	>57
CN1[C@@H]2CC(OC(=O)[C@H](CO)c3ccccc3)C[C@@H]1[C@H]1O[C@H]12 (some centres not stated)	4%	-6%	6%[25.6 µM]	2%	?	/
CCCN1CCN(CCCNC(=O)C2CCCN(c3nc4ccc(OCC)cc4s3)C2)CC1 (configuration not stated)	-1%	-7%	-8%	7.9µM*	62%	i
C=CC[C@@H]1C=C[C@H](Oc2ccc(C)cc2)[C@H](COC(=O)NCc2cccc3ccccc23)O1	21%[11.5 µM]	/	-4%[11.4 µM]	-1%[11.4 µM]	/	/
NCC[C@H]1CCC[C@H](CCN)N1	5%	1%	5%	3%	1%	/
O=C(Nc1ccc(N2CCN(C(=O)c3ccccc3)CC2)c(Cl)c1)c1ccco1	?	4%	-23%	1%	10%	/
O=C(NCc1cc(F)cc2c1OCCO2)[C@H]1C[C@@H]1[C@H](NP(=O)(c1ccccc1)c1ccccc1)c1ccccc1	?	-5%	/	/	-4%	/
COC(=O)c1cc(OC)c(OC)cc1NC(=O)C1CCC(=O)N1S(=O)(=O)c1ccc(C)cc1 (configuration not stated)	25µM*	-3%	7%	0%	-3%	?
COc1cccc2c(=O)n(CC(=O)N3CCCc4ccccc43)ccc12	/	0%	-6%	-1%	13µM*	/
NS(=O)(=O)c1ccc(N=Nc2ccc[nH]c2=O)cc1	0%[11.5 µM]	-1%[11.4 µM]	3.2µM*	1%[11.4 µM]	0%[11.4 µM]	/
Cn1cccc1C(=O)OCC(=O)c1cc2ccccc2o1	-4%	-2%	-7%	25µM*	16µM*	>57
CN(C)c1ncc2nc(-c3ccc(F)cc3)c(=O)n(C)c2n1	15%	3%	0%	-2%[11.4 µM]	3%	/
CC(=O)OCC(=O)[C@@]1(O)CC[C@@H]2[C@@H]3CCC4=CC(=O)CC[C@@]4(C)[C@H]3C(=O)C[C@]21C	/	2%	/	3%	-1%	/
Clc1ccccc1C(c1ccccc1)(c1ccccc1)n1ccnc1	25µM*!	-4%[25.6 µM]	-24%	5%[25.5 µM]	15%[25.6 µM]	/
COc1ccc(N=c2oc3c(OC)cccc3cc2C(=O)NCc2ccco2)c(OC)c1	-15%	-2%	-9%	0%	1.3µM*	>57
CC(C)(C)/C(O)=C(/C#N)c1nc2ccccc2[nH]1	20µM*	-5%	-17%	-2%	-5%	/
COc1cc2c(cc1OC)-c1cc(N3CCCc4ccccc43)nc(=O)n1CC2	20µM*	-16%	-29%	-2%	50%	>57
